# EPAC2 antagonist = qHTS for Antagonist of cAMP-regulated guanine nucleotide exchange factor 2 (EPAC2): primary screen. Rap guanine nucleotide exchange factor 4 (Homo sapiens), Q8WZA2. EPAC2 GEF exchange of Rap1B-BODIPY-GDP, fluorescence. Potency, µM (top dose mostly 114 µM), hits mostly inhibitors. 360,000 compounds, 0.18% hits. AID 720708, 2013; further: nearly all actives have a fitted effect of over 45% in size
# EPAC1 antag = qHTS for Antagonist of cAMP-regulated guanine nucleotide exchange factor 3 (EPAC1): primary screen; Rap guanine nucleotide exchange factor 3 (Homo sapiens), O95398; EPAC1 GEF assay, Rap1b-BODIPY-GDP exchange fluorescence; Potency, µM (highest dose often 115 µM), hits mostly inhibitors; 360,000 compounds, 0.14% hits; AID 720709, 2013; further: nearly all actives have a fitted effect of over 50% in size
# Coupling enz = qHTS Assay for Inhibitors of Fructose-1,6-bisphosphate Aldolase from Giardia Lamblia: Coupling assay counterscreen | coupling enzyme system counterscreen, AmpLite Red fluorescence | activity change, negative = inhibition, % at 58.2 µM, hits read low | 290,000 compounds, 0.67% hits; in the data active means activity change below about -30%
#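 Fluorescence at 525 nm excitation and 598 nm emission measured inhibition of the coupled detection system without aldolase. Compounds (at 57.5 uM final) were preincubated 10 min at room temperature with coupling enzyme reagent before a 20 min substrate/AmpLite Red step.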
# EPAC2 agonist = qHTS for Agonist of cAMP-regulated guanine nucleotide exchange factor 4 (EPAC2): primary screen; 360,000 compounds, 0.079% hits; Potency, µM (series often up to 154 µM), most hits filed as activators; Rap guanine nucleotide exchange factor 4 (Homo sapiens), Q8WZA2; EPAC2 activation, biochemical qHTS; response scale: 100% = 6.5 mM cAMP response; further: nearly all actives have a fitted effect of over 50% in size
#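 Fluorescence exchange assay: 100 nM EPAC2 with 250 nM RAP1B-BODIPY-GDP and 50 uM GDP; compounds tested as a concentration-titration series (qHTS). Loss of Rap1-bound BODIPY-GDP fluorescence read at 480/540 nm; data normalized to 6.5 mM cAMP.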
# EPAC1 agonist = qHTS for Agonist of cAMP-regulated guanine nucleotide exchange factor 3 (EPAC1): primary screen. Rap guanine nucleotide exchange factor 3 (Homo sapiens), O95398. EPAC1 agonist qHTS, biochemical assay; response scale: 100% = response to 6.5 mM cAMP. Potency, µM (top dose mostly 154 µM), hits mostly activators. 360,000 compounds, 0.073% hits; further: nearly all actives have a fitted effect of over 60% in size
#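 Read-out is the fluorescence drop as BODIPY-GDP leaves Rap1B (480 nm excitation, 540 nm emission), recorded every 5 minutes over 30 minutes. Reactions held 100 nM EPAC1, 250 nM Rap1B–BODIPY-GDP and 50 uM GDP, with 6.5 mM cAMP setting full activation.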
# USP1-UAF1 inh = Inhibitors of USP1/UAF1: Primary Screen. Ubiquitin carboxyl-terminal hydrolase 1 (Homo sapiens), O94782. recombinant USP1/UAF1, Ub-Rhodamine cleavage fluorescence. Potency, µM (doses to about 57.1 µM), most hits filed as inhibitors. 390,000 compounds, 0.23% hits; further: nearly all actives have a fitted effect of over 60% in size
# Target sequence (O94782 whole entry, looked up): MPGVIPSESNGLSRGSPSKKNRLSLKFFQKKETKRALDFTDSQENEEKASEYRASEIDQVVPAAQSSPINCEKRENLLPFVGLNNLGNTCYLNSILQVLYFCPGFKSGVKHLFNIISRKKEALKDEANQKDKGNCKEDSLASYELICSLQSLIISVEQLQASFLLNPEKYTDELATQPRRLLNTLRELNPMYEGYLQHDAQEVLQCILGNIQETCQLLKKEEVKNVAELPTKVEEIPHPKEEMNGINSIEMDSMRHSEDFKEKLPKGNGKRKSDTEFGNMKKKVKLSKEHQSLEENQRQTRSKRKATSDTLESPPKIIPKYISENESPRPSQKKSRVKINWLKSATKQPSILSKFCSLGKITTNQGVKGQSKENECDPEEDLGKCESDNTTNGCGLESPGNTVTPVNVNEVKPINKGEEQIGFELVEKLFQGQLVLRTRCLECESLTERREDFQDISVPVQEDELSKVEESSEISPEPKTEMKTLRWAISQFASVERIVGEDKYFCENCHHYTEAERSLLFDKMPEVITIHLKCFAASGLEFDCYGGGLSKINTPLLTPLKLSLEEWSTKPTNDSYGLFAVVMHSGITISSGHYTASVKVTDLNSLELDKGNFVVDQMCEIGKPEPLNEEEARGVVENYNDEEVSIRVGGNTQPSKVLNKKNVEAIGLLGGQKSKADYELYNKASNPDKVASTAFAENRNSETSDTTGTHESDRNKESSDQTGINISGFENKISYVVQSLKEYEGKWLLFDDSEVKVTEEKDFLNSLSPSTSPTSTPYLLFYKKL
#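 High-throughput fluorogenic screen: 1nM USP1/UAF1 complex, Ub-Rho substrate 150nM final, 50mM HEPES pH 7.8 with 0.5mM EDTA, 0.1 mg/ml BSA, 1mM TCEP and 0.01% Tween-20.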
# Numbers stand for hits; i = inactive; ? = inconclusive; nt = no result shown; [ ] = remark or other dose. Sampled rows, rich in hits. Any-hit rate of the full collection: about 0.87%. Unless noted, the call rests on the fitted dose curve; in most records, active means well fitted curve in the direction sought with a large enough effect; inconclusive means small, poorly fitted or top-dose-only effect, or another doubt; inactive means no such curve, though single readings can be large; an effect the other way counts as inactive or inconclusive.
SMILES,EPAC2 antagonist,EPAC1 antag,Coupling enz,EPAC2 agonist,EPAC1 agonist,USP1-UAF1 inh
CCCCn1nnnc1C(CCc1ccccc1)N1CCN(C/C=C/c2ccccc2)CC1 (stereo not given),i,i,nt,i,i,nt
NS(=O)(=O)c1ccc(NC2=CC(=O)C(=O)c3ccccc32)cc1,?,?,-71,i,i,8.9µM
CCOC(=O)c1cnc2ccc(OCC)cc2c1NCc1cccnc1,i,i,i,i,i,i
CCCCNc1nc2c(-c3cccc(C)c3)nnn2c2ccccc12,nt,nt,nt,nt,nt,i
CCOc1ccccc1CNc1ccc(O)cc1,i,4.5µM,-39,i,i,16µM
S=C(Nc1ccc2cn[nH]c2c1)Nc1ccccc1Cl,i,i,-47,i,i,i
CCN(CC)c1ccc(N=Cc2ccc([N+](=O)[O-])o2)cc1,i,i,-39,i,i,?
COc1ccc(OC)c2[nH]c(=O)c(CCNS(=O)(=O)c3ccc(Cl)cc3)cc12,i,i,-33,i,i,i
CCN(CC(=O)Nc1ccc(Br)cc1F)CC(=O)NC1CCS(=O)(=O)C1 (stereo not given),i,i,nt,i,i,i
O=C(Nc1ccccn1)c1nc(-c2ccccc2)n(-c2ccccc2)n1,i,i,i,i,i,i
COc1ccc(NC(=O)CN2c3cccc4cccc(c34)S2(=O)=O)cc1,i,i,-31,i,i,i
O=C(O)c1cncc(Br)c1,i,i,i,i,i,i
Cc1[nH][nH]c(=O)c1C(c1ccc(-c2cccc(Cl)c2)o1)c1c(C)[nH][nH]c1=O,?,?,-48,i,i,28µM
COC(=O)c1ccc(-c2ccc(C(c3c(C)[nH][nH]c3=O)c3c(C)[nH][nH]c3=O)o2)cc1,i,i,-45,i,i,28µM
O=C1NC(=Nc2ccccc2Cl)S/C1=C\c1cccc([N+](=O)[O-])c1,i,i,i,i,i,i
CC1(C(=O)NS(=O)(=O)c2ccc(Cl)cc2)CCN1C(=O)Cc1ccccc1 (stereo not given),i,i,nt,i,i,nt
Cc1ccc(CN=Cc2[nH]c3ccc(Br)c(Cl)c3c2O)cc1,i,i,-39.8,i,i,?
O=c1cc(-c2ccccc2)nc2c(-c3ccccc3)c(C(F)(F)F)[nH]n12,18µM,?,i,i,i,i
Cc1cccc(-c2nc3c4ccccc4nc(N4CCN(c5ccc(F)cc5)CC4)n3n2)c1,nt,nt,nt,nt,nt,i
COc1ccccc1N(C(C)=O)C1=C(Cl)C(=O)c2ccccc2C1=O,i,i,nt,i,i,18µM
COc1ccc(NC(=S)Nc2cccc3cnccc23)cc1,i,i,-37,i,i,i
Nc1ccc2oc(CCc3ccccc3)nc2c1,i,i,-34.7,i,i,i
N#Cc1cc(C(=O)c2ccccc2O)cn(-c2nccs2)c1=O,i,i,i,100µM,89µM,28µM
Cc1ccc(C2C(C#N)=C(N)SC(N)=C2C#N)c(C)c1,i,i,-41,i,?,i
Cc1ccc(NC(=O)Cn2c(=O)n(CCc3ccccc3)c(=O)c3sc4ccccc4c32)cc1C,nt,nt,nt,nt,nt,i
SMILES,EPAC2 antagonist,EPAC1 antag,Coupling enz,EPAC2 agonist,EPAC1 agonist,USP1-UAF1 inh
CC1(C)OC(=O)C(=CNc2cccc(O)c2)C(=O)O1,i,i,i,i,i,i
O=C(CSc1c2c(nc3ccc(Cl)cc13)CCCC2)N1CCN(c2cccc(Cl)c2)CC1,nt,nt,nt,nt,nt,i
O=C(c1ccccc1Cl)N(C(=O)c1ccccc1Cl)c1nccc(-c2cccs2)n1,i,i,-42,i,i,i
O=C1NC(=S)S/C1=C\c1ccc(SCc2ccco2)o1,45µM,?,i,i,i,?
O=[N+]([O-])c1cc([N+](=O)[O-])c2oc(-c3ccccc3)c(Br)c2c1O,20µM,25.1µM,i,i,i,?
CCN(CC)C1=CC2=CC(=C(C#N)C#N)CCC2CC1 (stereo not given),i,i,i,100µM,?,i[2.29 µM]
Cc1cc(C)c2nc(NC(=O)c3cc(C)on3)sc2c1,i,i,i,i,i,i
CN(C)c1cccc2c(S(=O)(=O)N3CCOCC3)cccc12,i,i,i,i,i,i
COc1cccc(NC(=S)N(CCc2c(C)[nH]c3ccc(C)cc23)Cc2cccs2)c1,i,i,i,i,i,i
CCOC(=O)C1=NNC(C(=O)OCC)C1C(=O)OCC (stereo not given),i,i,nt,i,i,i
CC1=CC(C)(C)Nc2ccc(OC(=O)C(C)N3C(=O)c4ccccc4C3=O)cc21 (stereo not given),i,i,i,i,i,?
CC(C)(C)NC(=O)C(=O)NNC(=O)c1ccccc1Br,i,i,i,i,i,i
COc1ccc(OC)c(S(=O)(=O)Nc2c(C)n(C)n(-c3ccccc3)c2=O)c1,i,i,i,i,i,i
COc1ccccc1CNc1ncncc1-c1ccccc1OC,nt,nt,i,nt,nt,nt
CC(=O)Oc1ccc2c(c1)Oc1cc(OC(C)=O)ccc1C21OC(=O)c2ccccc21,39.8µM,?,i,i,nt,i
COc1ccc(OC)c(NC(=O)N2CCCC(CNS(=O)(=O)c3cccs3)C2)c1 (stereo not given),i,i,i,i,i,i
CCOC(=O)c1ccc(CC(=O)c2ccc(O)c(O)c2O)o1,i,?,-48.4,i,i,i
C=CCN1c2ccccc2[C@]23C[C@@H](C(=O)OC)N=C2NC(C(=O)OC)=C(C(=O)OC)[C@H]13,i,i,i,i,i,i
c1ccc2oc(CCc3nc4ccccc4o3)nc2c1,i,i,i,i,i,i
c1ccc(-c2ccccc2OCCOCCN2CCOCC2)cc1,i,i,-51,i,i,i
CCCN1C(=O)/C(=C/c2ccc(C)o2)NC1=S,nt,nt,-33,nt,nt,nt
O=C(N/N=C\c1ccc(Cl)s1)c1cccs1,i,i,i,i,i,i
CCOC(=O)C1CCN(c2nc3ccccc3nc2C(C#N)C(=O)OC(C)C)CC1 (stereo not given),i,i,i,i,i,?
Clc1ccc(NCc2nc3ccccc3n2CCOc2ccccc2)cc1,nt,nt,nt,nt,nt,i
